Source: paper PMC8384837, “Expanding the binding specificity for RNA recognition by a PUF domain”

These sequences were tested against PUM1 PUF domain R5-RYV (Homo sapiens, UniProt Q14671 828-1176, C1007R;R1008Y;Q1011V) (assay: yeast three-hybrid, YBZ-1, SC-Leu-His + 0.5 mM 3-AT, 4 days). Conditions: tags: N-Gal4 AD-HA kept; label: inside an RPR1-promoter hybrid RNA with tandem MS2 sites; ssRNA.
How it was run: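 A centromeric plasmid in strain YBZ-1 co-expressed Pumilio-1 PUF domain libraries, randomized at the three base-contacting residues of each repeat, with matching RNA elements; the strain carries a LexA–MS2 coat fusion and a HIS3 reporter. After four days on SC-Leu (input) or SC-Leu-His + 0.5 mM 3-AT (selection), the repeat regions were PCR-amplified and Illumina-sequenced. The interaction score is the log change in variant frequency from input to selection, using log2 and a pseudocount of 1 where absent.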

Sequence	binding signal
GGCUAGAACUAGUGGAUCCCCCGGCGCCCGGCGGCUCGAGCCCGGGUAAGUGUUAAUAGUCUGCAUGCCGCCGGGCGCCAUGCCUGCAGGUCGACUCUAGAAAACAUG	4.93 log2 enrichment (interaction score)
GGCUAGAACUAGUGGAUCCCCCGGCGCCCGGCGGCUCGAGCCCGGGUAAGUGUGAAUAGUCUGCAUGCCGCCGGGCGCCAUGCCUGCAGGUCGACUCUAGAAAACAUG	2.35 log2 enrichment (interaction score)
GGCUAGAACUAGUGGAUCCCCCGGCGCCCGGCGGCUCGAGCCCGGGUAAGUGUCAAUAGUCUGCAUGCCGCCGGGCGCCAUGCCUGCAGGUCGACUCUAGAAAACAUG	5.29 log2 enrichment (interaction score)
GGCUAGAACUAGUGGAUCCCCCGGCGCCCGGCGGCUCGAGCCCGGGUAAGUGUAAAUAGUCUGCAUGCCGCCGGGCGCCAUGCCUGCAGGUCGACUCUAGAAAACAUG	1.83 log2 enrichment (interaction score)
